In all, about 310,000 compounds went through this assay and about 18,000 (5.8%) were called active. Roughly 22% stayed inconclusive and do not appear here. Shown is part of a subset that was picked to be rich in actives. Unmarked numbers belong to inactive results. Calls follow the shape of the dose curve; as a rule, active = well fitted inhibition curve with a large enough effect; inconclusive = small, poorly fitted or top-dose-only effect, or another doubt; inactive = no such curve, though single readings can be large or run the other way.
Assay: Primary qHTS for delayed death inhibitors of the malarial parasite plastid, 48 hour incubation
Settings: P. falciparum luciferase growth in erythrocytes; series mostly up to 28.7 µM; activity change, negative = inhibition: at the top concentration
How it was run: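 Luciferase-expressing parasites in RBCs, 2% Hct / 0.1% parasitemia final; RPMI 1640 + 0.5% Albumax; 37 C, 5% CO2, one generation; luminescence read-out, lower signal = inhibition.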
% is scaled to controls: 0 for no effect and ±100 for the full control effect; potency is read from the fitted curve at half-maximal effect.

Compound | activity change, negative = inhibition | Potency
N#C/C=C\Oc1ccc(Cl)cc1N |  | 7380 nM (active)
COC(=O)C1(CCSC)NC(c2ccc(OC)cc2OC)C2C(=O)N(c3cccc(C(C)=O)c3)C(=O)C21 (stereo not drawn) | -19.3% | 
CC(C)[C@@H](NC(=O)OC(C)(C)C)C(=O)NCC1CCC(C(=O)N[C@@H](Cc2ccccc2)C(=O)O)CC1 (stereo partly drawn) | -7.46% | 
CC1=C(C(N)=O)C(c2ccc(F)cc2)n2nc(CCCO)nc2N1 (stereo not drawn) | 5.98% | 
NC(=O)Cn1cc(/C=N\NS(=O)(=O)c2ccccc2)c2ccccc21 | 43.9% | 
CCOc1ccc(-c2cc(C)[n+](CCN(CC)CC)c(-c3ccc(OCC)cc3)c2)cc1 |  | 329 nM (active)
Cc1ccc(CS(=O)(=O)CCC(=O)NCc2ccc(F)cc2)cc1 | 21.5% | 
CCCn1c(N)c(N(CCOC)C(=O)C2CCCC2)c(=O)[nH]c1=O | -0.556% | 
CCOc1ccc(S(=O)(=O)NCCC(=O)NCC2CCCO2)cc1 (stereo not drawn) | 3.77% | 
Cc1cc(OCc2cc(C(=O)NCc3cc(C(C)C)no3)no2)cc(C)c1Cl | 70.9% | 
COc1cnc(-c2ccccn2)nc1Oc1ccc(C(C)(C)C)cc1 |  | 1650 nM (active)
CN(C(=O)COC(=O)CCCc1c[nH]c2ccccc12)c1c(N)n(Cc2ccccc2)c(=O)[nH]c1=O | 3.11% | 
O=C1NCC(=O)N(Cc2ccccc2)/C1=C/c1ccccc1 | 399% | 
O=C(Nc1ccc(NC(=O)c2ccco2)c(Cl)c1)c1cccc([N+](=O)[O-])c1 |  | 10400 nM (active)
O=C(Cn1c(-c2ccccn2)nc2ccccc21)NCCN1CCOCC1 | 13.8% | 
O=C(NCc1ccccc1Cl)C1CCCN1S(=O)(=O)c1ccc(F)cc1 (stereo not drawn) | -18.1% | 
Cc1ccc(Oc2nc(-c3ccccn3)nc3ccccc23)cc1 |  | 1470 nM (active)
Cc1ccc(-c2nnc(SCC(=O)N/N=C/c3cccs3)n2-c2ccc(C)cc2)cc1 | -12.7% | 
COc1ccc(C(=O)NC(C)CCc2ccccc2)c(OC)c1 (stereo not drawn) | -23.8% [at 0.00184 µM] | 
Cc1cccc(C)c1NC(=O)C1(N(C(=O)c2ccccn2)c2ccc(O)cc2)CCCCC1 | -0.862% | 
CCN1/C(=C/c2ccc3ccc(C)cc3[n+]2CC)Sc2ccccc21 |  | 1170 nM (active)
CCOc1ccc(N(C)S(=O)(=O)c2cnc[nH]2)cc1 | 13.2% | 
Cc1csc(NC(=O)C2CCN(S(=O)(=O)c3ccccc3)CC2)n1 | -7.04% | 
O=C(CN1C(=O)c2cccc3cccc(c23)C1=O)N1CCCCC1 | -23.4% | 
O=C(O)C1=NN(c2c(F)c(F)cc(F)c2F)C(=O)CC1 | 19.6% | 
COc1ccc(N2CCN(C(=O)CNC(=O)c3ccc(Br)o3)CC2)cc1 | -1.91% | 
COc1cccc(N2CC(NC(=O)c3ccc4ccccc4c3)CC2=O)c1 (stereo not drawn) | 1.12% | 

Compound | activity change, negative = inhibition | Potency
CCc1ccc(-c2cc(C(=O)NN3CCN(C)CC3)c3ccccc3n2)cc1 | -61.6% | 
Cc1ccc2nc(SCC(=O)Nc3cccc4ccccc34)nc(=O)n2c1 | -6.05% | 
Cc1cccc(NS(=O)(=O)c2cc(Cl)ccc2Cl)n1 | -4.36% | 
Cc1ccc(CS(=O)Cc2ccc(C(=O)N3CCOCC3)o2)cc1 (stereo not drawn) | 3.7% | 
CCN(CC)CCNC(=O)c1ccc(NC(=O)c2cc(-c3ccncc3)nc3ccccc23)cc1 |  | 828 nM (active)
CC(C)(C)Nc1nc(-c2ccccn2)nc2ccccc12 |  | 2940 nM (active)
CC1CN(C(=S)Nc2ccc(Br)cc2Cl)CC(C)O1 (stereo not drawn) | 9.95% | 
Cc1ccc(N2C(=O)CC(Nc3cccc4ccccc34)C2=O)cc1 (stereo not drawn) | 18.2% | 
CCc1ccc(-c2nn(-c3ccccc3C)cc2C(=O)N2CCN(C3CCS(=O)(=O)C3)CC2)cc1 (stereo not drawn) | -28% | 
Cc1cccc(N(C(=O)c2ccc(CN3CCOCC3)o2)C(C(=O)NC2CCCCC2)c2ccc(F)cc2)c1 (stereo not drawn) | 7.73% | 
O=C(Nc1ccccc1)C1CCN(C(=O)c2ccc(Br)cc2)CC1 | -23.3% | 
O=C(CCCCO)c1ccc(O)c(Cl)c1 | -10.3% | 
CCN1/C(=C\c2ccc3ccccc3[n+]2CC)Sc2cc(C)ccc21 |  | 1170 nM (active)
Cc1ccc2nc(-c3ccncc3)cc(C(=O)Nc3ccncc3)c2c1 |  | 13100 nM (active)
COc1cccc(CNC(=O)CCC2CCCN(C(=O)c3cc(C)[nH]n3)C2)c1 (stereo not drawn) | 0% | 
COc1ccc(NS(=O)(=O)c2ccc(F)cc2F)cn1 | 38.3% | 
CS(=O)(=O)N(CC(=O)N1CCCCCC1)c1cccc(Cl)c1Cl | -10.5% | 
CCCCOC(=O)Cn1c(=N)n(CCN(CC)CC)c2ccccc21 | 19.6% | 
O=C(CCCN1C(=O)/C(=C\c2ccccc2)SC1=S)Nc1ccccc1O | -7.43% | 
CC1C(=O)Nc2ccccc2N1C(=O)c1ccc(F)cc1F (stereo not drawn) | -6.46% | 
O=C(NNC(=O)c1csc(-c2cccnc2)n1)Nc1ccc(Cl)cc1 |  | 8280 nM (active)
COc1ccc(NS(=O)(=O)c2cccc3nsnc23)cc1Cl | -4.88% | 
Cc1ccc(C)c(S(=O)(=O)N2CCN(CC(=O)Nc3ccc([N+](=O)[O-])cc3)CC2)c1 | -29% | 
CCOc1ccc(N/C(N)=N/c2nc(C)c(C)c(=O)[nH]2)cc1 | -10.7% | 
CCOC(=O)CCCNC(=O)COC(=O)/C=C/c1ccc2c(c1)OCO2 | 397% | 
Cc1ccc(C(c2nnnn2C(C)(C)C)N2CCc3ccccc3C2)cc1 (stereo not drawn) | 3.97% | 

Source: PubChem BioAssay AID504832 (National Center for Advancing Translational Sciences (NCATS), 2011)
